Screening data deposited in PubChem by several laboratories.
The list is not random: actives were taken first. Their share in the collection is about 2.6%.
Cardio protect = modulators protecting cardiomyocytes from myocardial damage; H9c2 cardiomyocytes, H2O2 injury protection, ATPLite, 2 h; protection from H2O2 cell death, % at 20 µM; 360,000 compounds, 0.63% hits;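 active = compounds giving at least 50% protection of heart cells from peroxide-induced death in the single-dose screen, raw or plate-pattern-corrected value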;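 also: 0% = DMSO wells with peroxide and 100% = DMSO wells without peroxide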
Jurkat NFkB inh = inhibitors of the PMA/ionomycin-induced NF-kB reporter in Jurkat cells; AID 435003; inhibition, % at 4 µM; 330,000 compounds, 0.53% hits; PMA/ionomycin-induced NF-kB luciferase reporter, luminescence; in the data active = inhibition above about 50%
TAG inh = triacylglycerol accumulation inhibition. H9c2 cells, Nile Red lipid (TAG) fluorescence; cells loaded with 200 µM oleic acid. inhibition, % at 12.5 µM. 230,000 compounds, 0.66% hits. AID 651582;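 active = pattern-corrected inhibition of lipid staining of at least 50% with the nuclear-stain viability signal not falling by more than 50%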;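 also: 0% = DMSO wells and 100% = triacsin C control wells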
Gli-Sufu block = antagonists of Gli-Sufu signaling; Sufu-KO-LIGHT fibroblasts, Gli luciferase reporter luminescence; inhibition, % at 5 µM; 340,000 compounds, 0.74% hits; AID 588413;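 active = inhibition above about 55%, limit read from the data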;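 also: 0% = DMSO-treated cells and 100% = wells with medium but no cells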
COUP-TFII inh = NR2F2 (human) inhibition, primary screen | 370,000 compounds, 0.7% hits | HEK293T NGFI-A luciferase reporter, luminescence | P24468 | AID 686940 | inhibition, % at 8.6 µM;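 active = inhibition above a per-plate cutoff, mean inhibition of test wells between control levels plus 3 SD, cut at about 38% in these data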;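 also: cells cotransfected with COUP-TFII expression vector driving the NGFI-A reporter; 0% = median of COUP-TF2 test wells and 100% = reporter-only cells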
Target sequence (P24468 whole entry, looked up): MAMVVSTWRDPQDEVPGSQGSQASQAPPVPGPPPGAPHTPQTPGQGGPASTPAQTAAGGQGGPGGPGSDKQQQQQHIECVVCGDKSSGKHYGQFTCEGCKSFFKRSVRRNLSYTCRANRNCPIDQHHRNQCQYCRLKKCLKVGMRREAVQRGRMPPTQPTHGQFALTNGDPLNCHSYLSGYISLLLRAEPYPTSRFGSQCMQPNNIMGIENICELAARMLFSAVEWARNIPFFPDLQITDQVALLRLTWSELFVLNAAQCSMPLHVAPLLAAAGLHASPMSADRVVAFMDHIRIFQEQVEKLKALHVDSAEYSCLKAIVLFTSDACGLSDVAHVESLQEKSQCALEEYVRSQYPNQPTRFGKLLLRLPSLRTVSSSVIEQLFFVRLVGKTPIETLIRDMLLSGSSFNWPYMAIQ
697 NFkB inh = inhibitors of the PMA/ionomycin-induced NF-kB reporter in 697 B cells. 697 B-cell NF-kB luciferase reporter, 16 h. inhibition, % at 4 µM. 330,000 compounds, 0.33% hits; in the data active = inhibition above about 35%
Starred values were filed as active, the others as inactive; . = no result shown.

SMILES	Cardio protect	Jurkat NFkB inh	TAG inh	Gli-Sufu block	COUP-TFII inh	697 NFkB inh
N#Cc1cnn2cc(-c3ncc(C(F)(F)F)cc3Cl)cnc12	59.1*	-19.0	.	-8.0	-5.2	-3.1
CC(=O)Nc1ccc2[nH]c(C)cc(=O)c2c1	4.1	12.5	-3.9	19.4	5.7	19.3
c1ccc(-c2nn3c(-c4ccco4)nnc3s2)nc1	80.7*	-4.6	.	-6.6	15.9	0.5
CCOC(=O)c1ccc(NC(=O)c2nc[nH]c2C(=O)NCCCCCNC(=O)OC(C)(C)C)cc1	79.2*	2.5	28.8	5.3	-0.9	1.0
Cc1c(NC(=O)C2CCCN(S(=O)(=O)c3cccc4ccccc34)C2)c(=O)n(-c2ccccc2)n1C (stereo not drawn)	.	.	.	.	20.5	.
COC(=O)N1C[C@H](OC(=O)c2ccc(-c3ccccc3)cc2)[C@H]2C[C@@H]1c1ccccc1O2	.	.	.	.	-4.2	.
CCNC(=O)C1(C)CCCN(C(=O)c2ccc3sccc3c2)C1 (stereo not drawn)	4.4	.	9.7	.	-15.6	.
COC(=O)C1CN(CCO)CCS(=O)(=O)N1Cc1cccc(Cl)c1 (stereo not drawn)	.	.	.	.	-18.4	.
CCC(=O)N/N=C/c1ccc(OS(=O)(=O)c2ccccc2)cc1	8.4	-5.4	-10.9	-9.1	8.5	17.8
CCOc1cc(N2CCOCC2)c(OCC)cc1NC(=O)c1ccc(OCc2c(C)noc2C)c(OC)c1	63.3*	11.0	.	8.1	10.6	1.1
COc1ccc(-c2sc3ccccc3c2-c2ccc(OCCN(C)C)cc2)cc1	-10.7	-9.6	63.1*	-6.7	-2.7	19.6
Cc1cnc(NC(=O)CSc2nc3ccccc3c(=O)[nH]2)s1	58.6*	-6.0	2.7	4.7	-1.8	-7.3
NC(=O)c1nsc(C(=O)N(c2ccccc2F)C(C(=O)NCc2ccc(F)cc2)c2ccc(O)cc2)c1N (stereo not drawn)	51.7*	38.1	.	24.8	9.1	34.9
Oc1ccc(-c2nc(-c3ccc(O)c(O)c3)cs2)cc1	53.0*	47.6	-25.1	-6.8	-89.1	-78.4
O=S(=O)(CC1NCCc2ccccc21)NCCc1ccccc1 (stereo not drawn)	.	.	.	.	-1.5	.
Cc1ccc(Cn2cc(CN3[C@H](CC(C)C)COc4cc(Br)ccc4S3(=O)=O)nn2)cc1	.	.	.	.	4.7	.
COc1cccc(NC(=O)NC2CCCCN(Cc3ccccc3C)C2=O)c1 (stereo not drawn)	.	.	.	.	12.7	.
COc1ccc(NC(=S)N(Cc2cccnc2)Cc2cc3cc(OC)c(OC)cc3[nH]c2=O)cc1	65.9*	0.2	5.4	22.4	1.1	12.4
Cc1ccc(S(=O)(=O)N(C)C)cc1NC(=S)NC(=O)C12CC3CC(CC(C3)C1)C2	-16.2	26.5	.	66.4*	-5.3	-62.4
COc1ccccc1NC(=O)C(C)OC(=O)Cc1n[nH]c(=O)c2ccccc12 (stereo not drawn)	66.0*	-2.7	70.3	41.2	7.2	9.9
O=C(Nc1ccc2c(c1)OCO2)c1cnn2c(C(F)(F)F)cc(-c3ccco3)nc12	93.1*	1.3	43.6	13.7	-9.3	26.9
O=C(N/N=C/c1ccc(O)cc1)Nc1cccc2nsnc12	58.5*	-68.9	127.9	-3.2	-47.9	-24.5
C/C(N=Nc1nc2ccccc2s1)=N\Nc1ccccc1O	23.1	0.9	58.0*	21.3	-8.7	1.4
Cc1nn(-c2ccccc2)c(C)c1/C=N\N1CCN(Cc2ccccc2Cl)CC1	.	.	.	.	10.5	.
